Assay results from PubChem BioAssay (EPA / NIEHS).
Records with an inconclusive call do not appear. Active and inactive are the calls of the source. Rule for the calls, unless noted: active = hit-call score of the fitted dose curve at least 0.9, where 1 is the maximum; inconclusive = response in the unintended direction; inactive = score below 0.9.

Columns and labels:
[1] = read-out: Thyroid Hormone Responsive (THRSP), THRSP (gene 7069); experiment: LTEA_HepaRG_THRSP: Life Technologies and Expression Analysis (LTEA) Assay for Thyroid Hormone Responsive (THRSP) using HepaRG (AID 2283536; active = hit-call score of the fitted dose curve at least 0.9, where 1 is the maximum; inactive = score below 0.9); conditions: mRNA level, 48 h; actives raise or lower the signal
Procedure, shortened: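 Differentiated HepaRG cells treated 48 h in serum-free induction medium with 8 half-log concentrations up to 100 uM (0.5% DMSO), duplicates. THRSP mRNA by TaqMan qRT-PCR normalised to ACTB, GAPDH, POLR2A; bidirectional fit versus DMSO.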

[2] = read-out: Cellular tumor antigen p53 (Homo sapiens) (UniProt P04637); experiment: LTEA_HepaRG_TP53: Life Technologies and Expression Analysis (LTEA) Assay for Tumor Protein P53 (TP53) using HepaRG (AID 2283537; active = hit-call score of the fitted dose curve at least 0.9, where 1 is the maximum; inactive = score below 0.9); conditions: mRNA level, 48 h; actives raise or lower the signal
Procedure, shortened: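 Read-out is TP53 transcript level by microfluidic qRT-PCR, normalised to three housekeeping genes and fitted bidirectionally against DMSO. Human HepaRG cells received compounds for 48 h, highest concentration 100 uM.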

[3] = read-out: UDP glucuronosyltransferase (UGT1A1), UGT1A1 (gene 54658); experiment: LTEA_HepaRG_UGT1A1: Life Technologies and Expression Analysis (LTEA) Assay for UDP glucuronosyltransferase (UGT1A1) using HepaRG (AID 2283538; active = hit-call score of the fitted dose curve at least 0.9, where 1 is the maximum; inactive = score below 0.9); conditions: mRNA level, 48 h; actives raise or lower the signal
Procedure, shortened: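 Readout is UGT1A1 transcript level by qRT-PCR, normalized to three housekeeping genes, after 48 h chemical treatment of HepaRG cells. Concentrations ran from 100 uM down in half-log steps with 0.5% DMSO, and gain or loss relative to DMSO was fitted.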

[4] = read-out: UDP glucuronosyltransferase (UGT1A6), UGT1A6 (gene 54578); experiment: LTEA_HepaRG_UGT1A6: Life Technologies and Expression Analysis (LTEA) Assay for UDP glucuronosyltransferase (UGT1A6) using HepaRG (AID 2283539; active = hit-call score of the fitted dose curve at least 0.9, where 1 is the maximum; inactive = score below 0.9); conditions: mRNA level, 48 h; actives raise or lower the signal
Procedure, shortened: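 Expression was quantified by TaqMan qRT-PCR on Fluidigm arrays with ACTB/GAPDH/POLR2A normalization and bidirectional fitting against 0.5% DMSO. HepaRG cells (~100,000/well) were treated in duplicate for 48 h at eight half-log concentrations up to 100 uM in serum-free induction medium.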

[5] = read-out: X-box binding protein 1 (XBP1), XBP1 (gene 7494); experiment: LTEA_HepaRG_XBP1: Life Technologies and Expression Analysis (LTEA) Assay for X-box binding protein 1 (XBP1) using HepaRG (AID 2283540; active = hit-call score of the fitted dose curve at least 0.9, where 1 is the maximum; inactive = score below 0.9); conditions: mRNA level, 48 h; actives raise or lower the signal
Procedure, shortened: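 XBP1 transcript by qRT-PCR (housekeeping-normalized: ACTB, GAPDH, POLR2A) after 48 h chemical treatment of HepaRG cells, 8-point half-log series topping at 100 uM, vehicle 0.5% DMSO. Gain and loss of signal fitted relative to DMSO.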

[6] = LTEA_HepaRG_LDH_cytotoxicity: Cytotoxicity Assessment in the Life Technologies and Expression Analysis (LTEA) Assay (AID 2283563)
Procedure, shortened: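 LDH release into culture medium read after 48 h chemical treatment of HepaRG cells. Duplicate wells, eight-point half-log series topping at 100 uM, 0.5% DMSO vehicle and baseline.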

[7] = ATG_XTT_Cytotoxicity: Cytotoxicity Assessment in the Attagene TRANS-FACTORIAL HepG2 Assay (AID 2283584)
Procedure, shortened: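 Viability endpoint from XTT after 24 h chemical exposure of reporter-transfected human HepG2 liver cells; signal loss fitted relative to DMSO negative control.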

[8] = TOX21_p53_BLA_p2_viability: Viability Assessment in the Tox21 HCT-116 p53 Agonism Beta-lactamase Assay, Phase 2 (AID 2283591);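 note: compound exposure lasted 16 h at 37 °C; actives lower the ATP signal meaning cytotoxicity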
Procedure, shortened: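 HCT116 p53-bla cells, 4000/well, dosed after 5 h plating (217-fold dilution of DMSO stocks) and incubated 16 h at 37C. Viability taken as cellular ATP by CellTiter-Glo luminescence after 30 min RT; signal loss marks cytotoxicity.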

[9] = target: Cellular tumor antigen p53 (Homo sapiens) (UniProt P04637); experiment: TOX21_p53_BLA_p2_ratio: Tox21 HCT-116 p53 Agonism Beta-lactamase Assay, Ratio, Phase 2 (AID 2283592)
Cellular tumor antigen p53 (Homo sapiens), sequence (P04637 whole entry, looked up): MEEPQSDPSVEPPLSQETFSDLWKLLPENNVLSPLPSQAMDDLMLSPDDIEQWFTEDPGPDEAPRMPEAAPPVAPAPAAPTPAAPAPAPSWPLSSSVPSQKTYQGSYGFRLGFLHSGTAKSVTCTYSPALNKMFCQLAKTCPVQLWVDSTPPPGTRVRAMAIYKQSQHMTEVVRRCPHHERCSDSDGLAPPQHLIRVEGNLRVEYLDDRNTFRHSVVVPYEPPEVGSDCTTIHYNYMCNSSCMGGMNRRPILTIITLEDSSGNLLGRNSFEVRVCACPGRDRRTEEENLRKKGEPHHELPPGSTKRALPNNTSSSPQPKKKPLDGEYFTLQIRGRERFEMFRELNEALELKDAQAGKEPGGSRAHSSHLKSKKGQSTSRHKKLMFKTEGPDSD
Procedure, shortened: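 Gain-of-signal p53 agonism was scored from the beta-lactamase FRET ratio (460/530 nm, 405 nm excitation) in HCT116 cells treated 16 h at 37C, 5% CO2, with DMSO serving as negative control and baseline.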

[10] = target: Cellular tumor antigen p53 (Homo sapiens) (UniProt P04637); experiment: TOX21_p53_BLA_p3_ratio: Tox21 HCT-116 p53 Agonism Beta-lactamase Assay, Ratio, Phase 3 (AID 2283596)
Procedure, shortened: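 HCT116 p53-bla cells (4000/well) given compound in DMSO (217-fold dilution) after 5 h, incubated 16 h at 37C. CCF4-AM substrate 2 h at room temperature; 460/530 nm emission ratio, gain fitted against DMSO.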

[11] = target: Cellular tumor antigen p53 (Homo sapiens) (UniProt P04637); experiment: TOX21_p53_BLA_p5_ratio: Tox21 HCT-116 p53 Agonism Beta-lactamase Assay, Ratio, Phase 5 (AID 2283599)
Procedure, shortened: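 HCT-116 p53-bla cells (4000/well) plated 5 h, dosed with compound (217-fold DMSO dilution) for 16 h at 37 C; CCF4-AM substrate 2 h at room temperature. Activity is the 460/530 nm emission ratio (405 nm excitation), fitted in gain-of-signal direction versus DMSO.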

[12] = target: Cellular tumor antigen p53 (Homo sapiens) (UniProt P04637); experiment: TOX21_p53_BLA_p4_ratio: Tox21 HCT-116 p53 Agonism Beta-lactamase Assay, Ratio, Phase 4 (AID 2283601)
Procedure, shortened: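 HCT-116 p53 beta-lactamase reporter cells (4000/well) preincubated 5 h, then compound (217-fold dilution of DMSO stock) for 16 h at 37C. CCF4-AM substrate added 2 h at room temperature; 460/530 nm emission ratio fitted upward versus DMSO.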

[13] = Tanguay_ZF_120hpf_MORT_legacy: (Legacy) Oregon State University Tanguay Lab 120 Hour Post-fertilization zebrafish Assay for Mortality (AID 2283633)
Procedure, shortened: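 Static waterborne exposure from 6 to 120 hpf at 28C of single dechorionated wild-type (5D) embryos per well, 0.64% DMSO final. Death recorded present/absent by brightfield at 24 and 120 hpf.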

[14] = Tanguay_ZF_120hpf_YSE_legacy: (Legacy) Oregon State University Tanguay Lab 120 Hour Post-fertilization zebrafish Assay for Yolk Sac Edema (AID 2283634)
Procedure, shortened: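 Presence or absence of yolk sac edema was recorded at 120 hpf in surviving larvae. These were wild-type Tropical 5D embryos, chorion removed at 4 hpf, held in static exposure at 28C from 6 hpf with 0.64% DMSO vehicle.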

[15] = Tanguay_ZF_120hpf_AXIS_legacy: (Legacy) Oregon State University Tanguay Lab 120 Hour Post-fertilization zebrafish Assay for Body Axis Malformation (AID 2283635)
Procedure, shortened: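 Binary scoring of axis defects at 120 hpf under brightfield, fitted positive versus DMSO. Tropical 5D embryos, chorion removed by pronase at 4 hpf, were singly exposed in sealed, dark plates at 28C from 6 hpf; DMSO 0.64% final.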

[16] = Tanguay_ZF_120hpf_EYE_legacy: (Legacy) Oregon State University Tanguay Lab 120 Hour Post-fertilization zebrafish Assay for Eye Malformation (AID 2283636);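 note: binary presence or absence of eye malformation scored by brightfield in 120 hpf larvae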
Procedure, shortened: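 Dechorionated Tropical 5D zebrafish embryos, one per well from 6 hpf, static exposure to 120 hpf at 28C, 0.64% DMSO. Eye malformation scored present/absent by brightfield; dead embryos not scored.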

[17] = Tanguay_ZF_120hpf_SNOU_legacy: (Legacy) Oregon State University Tanguay Lab 120 Hour Post-fertilization zebrafish Assay for Snout Malformation (AID 2283637)
Procedure, shortened: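 Dechorionated tropical 5D wild-type zebrafish embryos exposed statically from 6 to 120 hpf at 28C, one per well, in 0.64% DMSO. Snout malformation scored as present/absent by brightfield at 120 hpf; dead embryos not scored.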

[18] = TOX21_p53_BLA_p3_viability: Viability Assessment in the Tox21 HCT-116 p53 Agonism Beta-lactamase Assay, Phase 3 (AID 2283593);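 note: cells exposed to compound for 16 h before reading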
Procedure, shortened: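 HCT116 cells, 4000/well, dosed 5 h after plating by pin transfer (217-fold dilution from DMSO stock) and incubated 16 h at 37C, 5% CO2. Viability read as ATP luminescence with CellTiter-Glo after 30 min at room temperature.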

[19] = TOX21_p53_BLA_p4_viability: Viability Assessment in the Tox21 HCT-116 p53 Agonism Beta-lactamase Assay, Phase 4 (AID 2283597);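 note: hits lower the luminescence signal meaning cytotoxicity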
Procedure, shortened: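 Following a 16 h exposure at 37C, the treated HCT116 wells were first read for the FRET ratio. They were then lysed with CellTiter-Glo, and ATP luminescence was recorded after 30 min at room temperature.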

[20] = TOX21_p53_BLA_p5_viability: Viability Assessment in the Tox21 HCT-116 p53 Agonism Beta-lactamase Assay, Phase 5 (AID 2283600)
Procedure, shortened: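 After the 460/530 nm beta-lactamase measurement, the wells received an ATP-detection luciferase reagent; signal was read 30 min later at RT. Compound treatment lasted 16 h on cells pre-incubated 5 h post-seeding.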

## Cn1cc(-c2ccccc2)c(=O)c(-c2cccc(C(F)(F)F)c2)c1
[1]
  outcome: inactive
[2]
  outcome: inactive
[3]
  AC50: 8.71 µM (active)
[4]
  outcome: inactive
[5]
  AC50: 15 µM (active)
[6]
  outcome: inactive
[7]
  outcome: inactive
[8]
  outcome: inactive
[9]
  outcome: inactive
[10]
  outcome: inactive
[11]
  outcome: inactive
[12]
  outcome: inactive
[13]
  outcome: inactive
[14]
  outcome: inactive
[15]
  outcome: inactive
[16]
  outcome: inactive
[17]
  outcome: inactive

## CC(C)(C)OOC(=O)c1ccccc1
[1]
  outcome: inactive
[2]
  outcome: inactive
[3]
  outcome: inactive
[4]
  outcome: inactive
[5]
  outcome: inactive
[6]
  outcome: inactive
[8]
  outcome: inactive
[9]
  outcome: inactive
[18]
  outcome: inactive
[10]
  outcome: inactive
[19]
  outcome: inactive
[11]
  outcome: inactive
[20]
  outcome: inactive
[12]
  outcome: inactive
[13]
  outcome: inactive
[14]
  outcome: inactive
[15]
  outcome: inactive
[16]
  outcome: inactive

## Clc1ccc(Cl)c(Cl)c1
[1]
  outcome: inactive
[2]
  outcome: inactive
[3]
  outcome: inactive
[4]
  AC50: 9.92 µM (active)
[5]
  outcome: inactive
[6]
  outcome: inactive
[7]
  outcome: inactive
[8]
  outcome: inactive
[9]
  outcome: inactive
[10]
  outcome: inactive
[11]
  outcome: inactive
[20]
  outcome: inactive
[12]
  outcome: inactive
[14]
  outcome: inactive
[15]
  outcome: inactive
[16]
  outcome: inactive

## CCCCCCCCOC(=O)c1ccc(C(=O)OCCCCCCCC)c(C(=O)OCCCCCCCC)c1
[1]
  outcome: inactive
[2]
  outcome: inactive
[3]
  outcome: inactive
[4]
  outcome: inactive
[5]
  outcome: inactive
[6]
  outcome: inactive
[7]
  outcome: inactive
[8]
  outcome: inactive
[18]
  outcome: inactive
[10]
  outcome: inactive
[19]
  outcome: inactive
[11]
  outcome: inactive
[20]
  outcome: inactive
[12]
  outcome: inactive
[13]
  outcome: inactive
[14]
  outcome: inactive
[15]
  outcome: inactive
[17]
  outcome: inactive

## Nc1ccc([N+](=O)[O-])cc1
[1]
  outcome: inactive
[2]
  outcome: inactive
[3]
  outcome: inactive
[4]
  outcome: inactive
[5]
  outcome: inactive
[6]
  outcome: inactive
[7]
  outcome: inactive
[8]
  outcome: inactive
[9]
  outcome: inactive
[18]
  outcome: inactive
[10]
  outcome: inactive
[19]
  outcome: inactive
[11]
  outcome: inactive
[20]
  outcome: inactive
[12]
  outcome: inactive
[13]
  outcome: inactive
[14]
  outcome: inactive
[15]
  outcome: inactive
[16]
  outcome: inactive
[17]
  outcome: inactive

## C[N+](C)(C)CC1CO1 (centres undefined)
[1]
  outcome: inactive
[2]
  outcome: inactive
[3]
  outcome: inactive
[4]
  outcome: inactive
[5]
  outcome: inactive
[6]
  outcome: inactive
[8]
  outcome: inactive
[9]
  outcome: inactive
[18]
  outcome: inactive
[10]
  outcome: inactive
[11]
  outcome: inactive
[20]
  outcome: inactive
[12]
  outcome: inactive
[13]
  outcome: inactive
[14]
  outcome: inactive
